# ALR inh – blocks human ALR sulfhydryl oxidase activity; hit rate 3.8% among 290,000; inhibition, % (no concentration beside the values); purified ALR, DTT oxidation, H2O2 HRP-luminol luminescence;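 active = mean replicate inhibition above about 79%, with every replicate also reaching it, limit read from the data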
# SUMO HTRF inh – inhibitors of human SUMOylation (UBC9); P63279; HTRF SUMOylation assay, SAE1/SAE2 + UBC9, in vitro; inhibition, % at 35 µM; hit rate 0.36% among 290,000; AID 2006; in the data active = inhibition above about 50%, passing the limit was not always enough
# Target sequence (P63279 whole entry, looked up): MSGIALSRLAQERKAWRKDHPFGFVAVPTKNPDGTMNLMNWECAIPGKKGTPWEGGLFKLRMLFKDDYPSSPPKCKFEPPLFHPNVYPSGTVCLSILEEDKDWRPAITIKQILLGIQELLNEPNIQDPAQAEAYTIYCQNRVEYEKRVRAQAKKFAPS
# Cardio protect – modulators protecting cardiomyocytes from myocardial damage | H9c2 cardiomyocytes, H2O2 injury protection, ATPLite, 2 h | protection from H2O2 cell death, % at 20 µM | hit rate 0.63% among 360,000 | AID 588492;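 active = compounds giving at least 50% protection of heart cells from peroxide-induced death in the single-dose screen, raw or plate-pattern-corrected value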;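 also: 0% = DMSO wells with peroxide and 100% = DMSO wells without peroxide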
# NTR1 ag – agonists of human neurotensin receptor NTR1; P30989; NTR1-U2OS beta-arrestin-GFP spot imaging, agonist mode; activation, % at 20 µM; hit rate 0.17% among 330,000;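 active = activation at or above 40% of the spot to cytoplasm intensity ratio, with at least 20 cells analyzed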;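 also: 0% = DMSO without peptide and 100% = 100 nM NTR1 peptide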
# Target sequence (P30989 whole entry, looked up): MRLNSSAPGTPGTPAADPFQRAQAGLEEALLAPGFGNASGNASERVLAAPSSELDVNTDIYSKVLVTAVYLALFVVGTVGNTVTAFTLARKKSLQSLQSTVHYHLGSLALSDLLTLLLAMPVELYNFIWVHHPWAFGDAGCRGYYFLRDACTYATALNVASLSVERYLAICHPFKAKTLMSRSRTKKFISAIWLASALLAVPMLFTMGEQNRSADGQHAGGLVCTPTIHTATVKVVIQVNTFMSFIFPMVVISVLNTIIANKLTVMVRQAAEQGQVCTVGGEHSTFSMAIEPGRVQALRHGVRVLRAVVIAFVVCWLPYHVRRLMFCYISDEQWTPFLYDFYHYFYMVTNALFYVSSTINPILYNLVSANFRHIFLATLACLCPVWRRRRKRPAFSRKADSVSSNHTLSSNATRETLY
# * = called active by the depositor; / = no result given. This is a sample that favours compounds with a hit; in the whole collection about 3.9% have one here.
SMILES,ALR inh,SUMO HTRF inh,Cardio protect,NTR1 ag
O=C(Nc1ccc(Cl)cn1)c1cccc(S(=O)(=O)N2CCCC2)c1,-1,8,-7,-1
COc1ccc(Nc2c3c(nc4ccccc24)CCC3)cc1,99*,10,-15,8
c1ccc(Nc2ccnc(Nc3ccccc3)n2)cc1,96*,-11,-8,6
CN1CCN(CCCNC(=O)c2cn(C)c3ccc(S(=O)(=O)N(C)C)cc3c2=O)CC1,-2,18,1,-3
COc1cc(C(=O)Nc2ccc(C)cn2)ccc1OCC(=O)N1CCOCC1,18,/,0,0
S=C(NCc1ccco1)N/N=C/c1ccc(Cl)cc1,/,23,-6,/
Cc1ccc(N=Cc2sccc2C)cc1C,-13,7,0,2
C/C=C1\COC(C(=O)NCCN2CCCC2)(C(F)(F)F)C=C1C=C1CCCCC1 (stereo not given),-5,/,-5,26
COC(=O)c1c(N)c(C#N)c2n1CCCCC2,9,3,4,2
CCN(CC)c1ccc(N=Cc2cc(Br)ccc2O)cc1,28,-26,-5,2
O=C(OCCN1C(=O)c2cccc3c(N4CCOCC4)ccc(c23)C1=O)c1cccc(Cl)c1,/,18,/,/
CN1C(=O)NC(c2cccc([N+](=O)[O-])c2)C2=C1CCCC2=O (stereo not given),-33,-3,1,-2
CN(/C(=N/S(=O)(=O)c1cccs1)c1ccccc1)c1ccccc1,-2,-3,0,-1
Cc1ccc(C(=O)NCCc2n[nH]c(=S)n2C)cc1,3,13,5,0
Cc1ccc2oc(C(=O)Nc3ccc(S(=O)(=O)Nc4onc(C)c4C)cc3)c(C)c2c1,98*,18,-2,0
O=C(Cc1cccc(NC(=O)C2CCCN(C(=O)CCc3ccccc3)C2)c1)Nc1ccc(C(=O)N2CCOCC2)cc1 (stereo not given),/,/,-21,/
CC1CCCCN1c1nnc(N)s1 (stereo not given),53,-11,12,0
Cc1ccc(C(=O)NC2CC(C)(C)NC(C)(C)C2)cc1C,99*,6,4,3
COC(=O)c1cc(CN2CCN(c3ccccc3)CC2)ccc1O,98*,-6,-4,-1
COC(=O)CSc1nnc(C)c(=O)[nH]1,-6,-8,24,0
OCCNc1nc(Nc2ccccc2OC(F)(F)F)nc(N2CCCC2)n1,48,/,-4,4
COCCCNC(=O)CS(=O)Cc1nc(-c2cccc(OC)c2)oc1C (stereo not given),99*,17,3,2
S=c1[nH]nc(COc2ccc3ccccc3c2)o1,30,-18,8,0
CCc1nn2c(=O)cc(CSCC(=O)Nc3ccccc3F)nc2s1,99*,-5,-2,-1
COc1cc(OC)nc(NC(=O)COC(=O)C2CCCCC2)n1,-5,6,2,-1
SMILES,ALR inh,SUMO HTRF inh,Cardio protect,NTR1 ag
c1ccc(-c2csc(Nc3ncccn3)n2)cc1,-7,8,-10,0
Cc1noc(C(=O)N2CCN(c3ccccc3)CC2)c1Cl,96*,-6,10,-1
COc1cc(N)ccc1Cc1ccc(N)cc1OC,97*,-8,5,1
O=C1CSC(c2cccnc2)N1c1ccc(F)cc1 (stereo not given),99*,9,4,6
Cc1ccc(CNC(=O)CSc2nccn(-c3ccc(C)c(F)c3)c2=O)cc1,98*,/,-7,3
O=C(Nc1ccncc1)c1cc(S(=O)(=O)N2CCOCC2)ccc1Cl,/,/,3,2
COc1ccccc1CNc1ccc(N2CCOCC2)c(C(=O)O)c1,99*,6,3,0
COc1ccc(C(=O)Nc2ccccc2N2CCCC2)cc1,94*,4,0,0
O=S(=O)(Nc1ncccn1)c1ccccc1,-6,-6,3,0
CC(C)c1ccc(NC(=O)C2CCCN(S(=O)(=O)c3cnc[nH]3)C2)cc1 (stereo not given),91*,1,-1,18
Cc1ccc(-n2nnnc2CNC(=O)c2ccc3c(c2)OCO3)cc1C,0,-8,0,1
CC/C(=N\NC(=O)CCC(=O)NCc1ccccc1)c1ccc(O)cc1,99*,10,15,0
Cc1ccc(S(=O)(=O)CCC(=O)Nc2ccccc2N2CCCC2)cc1,99*,/,2,-1
C=CCn1c2ccccc2c2nnc(SCCN3CCCCC3)nc21,4,12,4,2
COc1ccc(NS(=O)(=O)c2cn(C)cn2)cc1Cl,-4,-6,0,0
Nc1ncc(Br)cc1S(=O)(=O)NCCC(=O)N1CCN(c2ccccn2)CC1,2,10,0,5
CCN(CC)c1ccc(/C=N\N2CCN(Cc3ccc(C)cc3)CC2)cc1,98*,13,-10,6
CCOC(=O)C(=NC1CCS(=O)(=O)C1)NNc1ccccc1Cl (stereo not given),99*,22,-3,3
CCOC(=O)c1c(C)[nH]c(C(=O)N2CCN(c3ccc(OC)cc3)CC2)c1C,98*,5,0,2
O=C(CSCc1cccc(Br)c1)NC1CC1,98*,-8,10,0
Cc1cc(CSc2nc(C)cc(=O)[nH]2)c2ncccc2c1,/,-13,8,2
O=C(Nc1cccc(Cl)c1)OCCOCCOC(=O)Nc1cccc(Cl)c1,/,/,-23,/
CCCCNC(=O)c1ccc2c(=O)n(CCCOCC)c(=S)[nH]c2c1,-4,11,4,-1
O=C(CNC(=O)c1ccccc1F)OCCOc1cccc(Cl)c1,-2,/,-6,-2
O=C(COC(=O)COc1ccccc1)Nc1ncc([N+](=O)[O-])s1,96*,/,3,-2
SMILES,ALR inh,SUMO HTRF inh,Cardio protect,NTR1 ag
COc1cccc(C(=O)Nc2cc3c(cc2N2CCCC2)n(C)c(=O)n3C)c1,99*,11,-1,1
CN(/N=C/c1ccc2c(c1)OCO2)c1ccccc1,85*,-1,-7,3
CCOC(=O)C1CCN(S(=O)(=O)c2cccc(-c3cn4cccnc4n3)c2)CC1,98*,32,-25,1
COc1cccc(C2NC(=O)c3sc(=S)n(-c4ccccc4)c3N2)c1 (stereo not given),97*,5,7,4
COc1cccc(NC(=O)CSc2nnc(Cn3nnc4ccccc43)n2C)c1,-2,20,3,1
CCn1c(CNC(=O)Cc2ccc(OC)cc2)nnc1SCC(=O)c1ccc(Br)cc1,-9,12,-8,2
Cc1ccc(-n2nc3cc(C)c(NC(=S)NC(=O)/C=C/c4ccco4)cc3n2)cc1,86*,28,-2,3
CC(NC(=O)CN1CCN(c2ccc(Cl)cc2)CC1)c1ccccc1 (stereo not given),/,-7,-6,0
CC(=O)N1c2c(cc(Br)cc2S(=O)(=O)N2CCN(c3ccccn3)CC2)CC1C (stereo not given),-34,15,36,-2
COc1ccc(N2CCN(c3ccc4nnc(CCC(=O)Nc5ccc(C)cc5)n4n3)CC2)cc1,92*,-12,10,3
COc1ccccc1NS(=O)(=O)c1ccc(C)c(C(=O)N2CCN(c3ccc(O)cc3)CC2)c1,99*,/,2,-2
CN(C)c1ccc(NS(=O)(=O)c2cc(Cl)ccc2Cl)cc1,99*,5,-9,-1
CC1(C)CC(=O)C2=C(C1)Nc1cc3c(cc1C2c1ccc(F)cc1)OCO3 (stereo not given),98*,37,-2,0
N#CSC(c1ccccc1)c1nc2ccccc2[nH]c1=O (stereo not given),/,-2,3,2
Oc1ccc(N2CCN(CC(O)c3ccccc3)CC2)cc1 (stereo not given),99*,-7,10,0

# Compound activity: PubChem BioAssay, several laboratories
